Laboratory results: the supplement of paper PMC6555819

Tested on: LXRa homodimer (NR concentration 270 nM)
Experiment: PBM binding z-score (relative to random genomic background probes); higher = stronger binding; sequences stand for … in GC…GCGATTGACAGCGTAGAATGAAGG
How it was run: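 Random background probes are the reference for binding z-scores. These scores derive from regression-normalized fluorescence on custom Agilent 4×180K protein-binding microarrays incubated 1 h with ligand-free nuclear receptor dimers. Binding was detected with antibodies against each partner (one per run).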

Row | Sequence | PBM binding z-score
1 | CGTACAGGGTCAGCTAGGCCAGAGTAGGGACGGC | -0.281
2 | ACCGAAAGGTCGAGGTGAGTATAGAGAAAGGGAA | -0.000757
3 | AATATTAGTTGACTTAGGGCAACCGATACGACGC | 0.741
4 | ACTAGCAGGCCAAGGGTCACTCCAGATTAGTCCG | 0.477
5 | ATCTCTAGGTAACAAAGTTCAGTGAATGCCGAAC | 2.1
6 | TCTAGCAGGCCAGAGGGTCACTTAAGAGGTACGG | -0.547
7 | TCTTGTAGATCATTAGAGGTTAAGAAAGTGCGCT | 1.68
8 | GCTAGTAGTTGAAAGGGCAACCGAATGATTCTCG | 0.0629
9 | GCTCGGAGGACAAGGGCAGAGCTTTGTCCGTAGA | -0.975
10 | AGAATGAGGTTAAGATCATGGAAACAGAATACAT | -0.0716
11 | AGTAGCAGGCCAAGTTTGGGTCACTCAAACAAAG | -0.37
12 | TCGAGTAGGTTACCAATGGGGCATTAAGCTTTCT | -0.459
13 | CCAACTAGGTCACGAAAGGTCAAAGTCGAATGAC | 7.89
14 | AGAATGAGGTTACCAAAGATCAGGGAAACGCTTG | -0.00475
15 | ATCGAAAGGACGTGAGGTGAGTATACAGAAAGGC | -0.29
16 | TCTAGTTGGACACGGAGGTCACACACGACGGGTA | 2.1
17 | CTACCAAGGTGAACAAGGTCATTGATTACTATTC | 2.33
18 | CGAACTAGGTCATTGACAGGACAGTGAGTAGTAA | 0.194
19 | TCTTGTAGATCAACAGGAGGTTATGAAAGATCGA | 0.215
20 | ACTTACGGGTCATCGAGGTTATAGCACGCGTATA | 0.924

Row | Sequence | PBM binding z-score
21 | GCTATCAGTTGAAAGGGCAACCGAATGATTCTCG | 0.000257
22 | CGAACGAGGGCATGAGTTGATAGCGAATGCCGAT | -0.522
23 | TAGCCTAGGTCATGCGGGCCAGAATAGTGTCGGC | 0.255
24 | GCTAGTTGGTCAGTAAAAGGTCACAAACCGGTCG | 3.4
25 | CCTAGTTGGTCAAGGGCACACACGCTATAGGTAC | 0.134
26 | ACAGACGGGTGAGTGAAGGTAACTCAGCTGGACG | -0.31
27 | CCTATTAGTTGACCATAAGGGCAACCTAAGCTCG | 0.487
28 | GGAACGAGGGCAAGTTGATACCAGAGTTTGATGG | -0.0805
29 | CCTTACAGGTCACTCCAGGTTATAGCATCGGAGT | 5.05
30 | TTACCAAGGTGAAGGTTGTTGATCCCTCTGTAGA | -0.298
31 | TCAGATAGGTAAACAGGTGAAAGTCCGTAAGTTA | 0.121
32 | AGAATGAGGTTGAGATCAGGGAAACAGAATACAT | -0.104
33 | TCTCGGAGGACACGAAGGTCACAGCTTTCCAGAG | 1.52
34 | TCTCGGAGGACACGAAGGTCAGATCTTTCCAGAG | 1.09
35 | AGAACGAGGGCACGCGGAGTTGATAGCAGAGTAG | -0.442
36 | CCTCAGAGGACAGAAGGTCAGAGCTGTCCGCTTT | -0.13
37 | TCTCGGAGGACACGAAGGTTAGAGCTTTCCAGAG | -0.684
38 | CGTTCAAGGTCAGAGAGGTCAGTGAATGCCGAGT | 3.71
39 | CTTGCTAGGTCATGGTCAGCTAATCTACAGTATG | 0.466
40 | CCTTACGGGTCTCGAGGTTATAGCACGACGAGCG | -0.197
